# Columns and labels:
# Assay in all cases: DAPPL (digital affinity profiling via proximity ligation, sequencing); 10 mM Tris-HCl pH 7.5, 50 mM NaCl, 1 mM DTT, 4% glycerol, room temperature, 30 min; GST-TFs on glutathione beads, 16-mer random dsDNA library, 0.1% formaldehyde crosslink after washing; high values mean tight binding
# Details in all cases: protein: recombinant; tags: N-terminal GST; dsDNA, one strand shown
# FLI1 = molecular target: T1, FLI1 (Homo sapiens, UniProt Q01543 1-452)
# T1 sequence: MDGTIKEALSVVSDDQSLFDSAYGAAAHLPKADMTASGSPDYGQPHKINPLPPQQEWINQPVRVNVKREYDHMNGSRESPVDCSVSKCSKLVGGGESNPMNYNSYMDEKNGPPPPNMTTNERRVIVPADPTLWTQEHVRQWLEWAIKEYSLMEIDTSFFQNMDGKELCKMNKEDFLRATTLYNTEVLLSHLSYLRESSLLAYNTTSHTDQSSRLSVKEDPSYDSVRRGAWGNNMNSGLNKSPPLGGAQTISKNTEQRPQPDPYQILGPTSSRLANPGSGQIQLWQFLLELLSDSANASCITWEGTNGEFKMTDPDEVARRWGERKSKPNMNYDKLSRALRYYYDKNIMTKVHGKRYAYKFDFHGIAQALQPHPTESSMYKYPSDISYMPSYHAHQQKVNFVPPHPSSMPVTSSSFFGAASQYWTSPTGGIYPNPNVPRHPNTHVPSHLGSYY
# How it was run: (§1)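 Sequencing on an Illumina NextSeq500 followed washing, crosslinking with 0.1% formaldehyde, proximity ligation (BsaI/T4 ligase, 1 h, 37 °C) and PCR amplification of pools that had been incubated for 30 min at room temperature with 200 nmole of a random double-stranded 16-mer DNA library in Tris/NaCl/DTT/glycerol buffer. Each pool held DNA-barcoded human transcription factors, expressed in yeast as GST fusions and captured on glutathione beads, plus a tag-only sample. Binding signal is a hexamer's read frequency for a factor divided by its frequency in the tag-only sample.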
# ELK1 = molecular target: T2, ELK1 (Homo sapiens, UniProt P19419 1-428)
# T2 sequence: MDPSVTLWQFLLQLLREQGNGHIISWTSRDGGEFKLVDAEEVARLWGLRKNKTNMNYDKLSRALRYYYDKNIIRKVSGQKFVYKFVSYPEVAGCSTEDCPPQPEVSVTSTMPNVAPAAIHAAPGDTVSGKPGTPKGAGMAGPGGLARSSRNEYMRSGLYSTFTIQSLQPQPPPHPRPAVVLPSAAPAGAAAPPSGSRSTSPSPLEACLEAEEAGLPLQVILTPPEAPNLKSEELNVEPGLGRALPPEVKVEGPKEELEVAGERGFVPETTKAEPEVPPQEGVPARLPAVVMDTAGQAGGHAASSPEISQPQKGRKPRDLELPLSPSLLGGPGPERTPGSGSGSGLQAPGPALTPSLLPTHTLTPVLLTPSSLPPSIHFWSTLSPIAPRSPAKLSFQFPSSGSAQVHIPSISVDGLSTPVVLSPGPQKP
# How it was run: as §1
# GABPA = molecular target: T3, GABPA (Homo sapiens, UniProt Q06546 1-454)
# T3 sequence: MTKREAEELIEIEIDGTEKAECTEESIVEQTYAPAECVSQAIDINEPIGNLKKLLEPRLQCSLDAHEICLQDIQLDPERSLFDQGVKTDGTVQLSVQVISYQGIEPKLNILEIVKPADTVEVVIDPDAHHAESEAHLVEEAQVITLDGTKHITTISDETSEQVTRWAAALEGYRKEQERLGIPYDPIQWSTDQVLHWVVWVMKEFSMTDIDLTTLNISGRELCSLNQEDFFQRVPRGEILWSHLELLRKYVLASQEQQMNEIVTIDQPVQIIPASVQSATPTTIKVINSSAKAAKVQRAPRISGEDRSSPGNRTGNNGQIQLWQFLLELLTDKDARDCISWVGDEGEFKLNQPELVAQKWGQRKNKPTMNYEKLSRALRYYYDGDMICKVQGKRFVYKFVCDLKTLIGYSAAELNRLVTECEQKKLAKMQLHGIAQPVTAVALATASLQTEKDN
# How it was run: as §1
# ERG = molecular target: T4, ERG (Homo sapiens, UniProt P11308 1-479)
# T4 sequence: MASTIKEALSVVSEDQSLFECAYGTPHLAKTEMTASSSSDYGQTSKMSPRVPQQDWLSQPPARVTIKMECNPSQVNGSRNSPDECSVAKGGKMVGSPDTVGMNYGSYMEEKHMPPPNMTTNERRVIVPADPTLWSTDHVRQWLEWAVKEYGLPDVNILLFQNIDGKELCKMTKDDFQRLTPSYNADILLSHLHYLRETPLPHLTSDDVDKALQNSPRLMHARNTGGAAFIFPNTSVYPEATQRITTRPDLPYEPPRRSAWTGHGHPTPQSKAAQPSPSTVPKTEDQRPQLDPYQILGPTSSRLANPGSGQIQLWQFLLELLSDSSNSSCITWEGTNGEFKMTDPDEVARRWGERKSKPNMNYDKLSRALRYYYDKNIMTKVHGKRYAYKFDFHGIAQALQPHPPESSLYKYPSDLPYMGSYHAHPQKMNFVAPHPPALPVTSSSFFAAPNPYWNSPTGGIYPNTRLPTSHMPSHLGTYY
# How it was run: as §1
# ELF1 = ELF1 (Homo sapiens, UniProt P32519 1-619)
# Sequence of ELF1 (P32519 whole entry): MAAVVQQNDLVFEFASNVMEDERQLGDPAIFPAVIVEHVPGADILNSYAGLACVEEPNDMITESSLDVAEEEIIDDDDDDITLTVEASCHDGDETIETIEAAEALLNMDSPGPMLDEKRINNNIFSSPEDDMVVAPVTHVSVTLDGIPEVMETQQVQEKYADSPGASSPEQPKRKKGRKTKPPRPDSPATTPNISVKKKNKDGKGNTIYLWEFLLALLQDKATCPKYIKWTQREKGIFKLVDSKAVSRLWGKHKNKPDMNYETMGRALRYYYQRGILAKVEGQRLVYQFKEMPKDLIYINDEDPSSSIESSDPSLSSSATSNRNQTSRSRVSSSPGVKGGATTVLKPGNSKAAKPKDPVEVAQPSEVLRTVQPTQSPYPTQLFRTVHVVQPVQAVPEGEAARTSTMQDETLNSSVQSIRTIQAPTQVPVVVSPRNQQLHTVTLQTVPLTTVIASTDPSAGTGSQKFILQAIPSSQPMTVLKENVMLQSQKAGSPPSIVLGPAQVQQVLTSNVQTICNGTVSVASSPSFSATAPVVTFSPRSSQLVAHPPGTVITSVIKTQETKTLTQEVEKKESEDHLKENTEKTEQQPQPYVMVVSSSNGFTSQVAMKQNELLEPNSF
# How it was run: as §1
# EHF = molecular target: T5, EHF (Homo sapiens, UniProt Q9NZC4 1-300)
# T5 sequence: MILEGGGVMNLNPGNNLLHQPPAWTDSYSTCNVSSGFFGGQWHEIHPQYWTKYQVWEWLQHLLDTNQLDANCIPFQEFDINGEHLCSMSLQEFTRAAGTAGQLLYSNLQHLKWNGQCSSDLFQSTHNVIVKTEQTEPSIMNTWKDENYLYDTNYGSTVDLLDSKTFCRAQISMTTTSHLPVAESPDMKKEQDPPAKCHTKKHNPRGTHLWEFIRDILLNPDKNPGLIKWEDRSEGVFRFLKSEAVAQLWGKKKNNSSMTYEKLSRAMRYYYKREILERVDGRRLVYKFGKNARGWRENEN
# How it was run: as §1
# SPIB = SPIB (Homo sapiens, UniProt Q01892 1-262)
# Sequence of SPIB (Q01892 whole entry): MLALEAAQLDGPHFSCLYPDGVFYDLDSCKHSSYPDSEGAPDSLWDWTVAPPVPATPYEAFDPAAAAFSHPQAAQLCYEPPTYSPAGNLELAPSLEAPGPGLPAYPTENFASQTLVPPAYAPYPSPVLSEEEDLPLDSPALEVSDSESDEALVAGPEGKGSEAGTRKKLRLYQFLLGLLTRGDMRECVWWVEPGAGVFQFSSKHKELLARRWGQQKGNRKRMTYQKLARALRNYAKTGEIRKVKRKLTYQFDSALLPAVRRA
# How it was run: as §1
# FEV = molecular target: T6, FEV (Homo sapiens, UniProt Q99581 1-238)
# T6 sequence: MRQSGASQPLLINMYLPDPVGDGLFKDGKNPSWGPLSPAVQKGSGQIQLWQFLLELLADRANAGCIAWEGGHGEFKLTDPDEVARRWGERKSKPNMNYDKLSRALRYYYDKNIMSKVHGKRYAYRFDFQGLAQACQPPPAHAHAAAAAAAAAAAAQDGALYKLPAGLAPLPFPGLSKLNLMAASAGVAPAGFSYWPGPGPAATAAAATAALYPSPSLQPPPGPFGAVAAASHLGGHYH
# How it was run: as §1
# SPIC = molecular target: T7, SPIC (Homo sapiens, UniProt Q8N5J4 1-248)
# T7 sequence: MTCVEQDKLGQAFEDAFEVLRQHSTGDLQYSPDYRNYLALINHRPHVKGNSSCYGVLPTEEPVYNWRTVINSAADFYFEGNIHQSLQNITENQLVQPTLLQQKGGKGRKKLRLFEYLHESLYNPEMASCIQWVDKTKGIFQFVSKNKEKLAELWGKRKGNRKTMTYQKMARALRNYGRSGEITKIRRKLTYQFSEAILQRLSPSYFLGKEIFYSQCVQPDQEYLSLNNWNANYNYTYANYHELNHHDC
# How it was run: as §1
# ELF4 = ELF4 (Homo sapiens, UniProt Q99607 1-663)
# Sequence of ELF4 (Q99607 whole entry): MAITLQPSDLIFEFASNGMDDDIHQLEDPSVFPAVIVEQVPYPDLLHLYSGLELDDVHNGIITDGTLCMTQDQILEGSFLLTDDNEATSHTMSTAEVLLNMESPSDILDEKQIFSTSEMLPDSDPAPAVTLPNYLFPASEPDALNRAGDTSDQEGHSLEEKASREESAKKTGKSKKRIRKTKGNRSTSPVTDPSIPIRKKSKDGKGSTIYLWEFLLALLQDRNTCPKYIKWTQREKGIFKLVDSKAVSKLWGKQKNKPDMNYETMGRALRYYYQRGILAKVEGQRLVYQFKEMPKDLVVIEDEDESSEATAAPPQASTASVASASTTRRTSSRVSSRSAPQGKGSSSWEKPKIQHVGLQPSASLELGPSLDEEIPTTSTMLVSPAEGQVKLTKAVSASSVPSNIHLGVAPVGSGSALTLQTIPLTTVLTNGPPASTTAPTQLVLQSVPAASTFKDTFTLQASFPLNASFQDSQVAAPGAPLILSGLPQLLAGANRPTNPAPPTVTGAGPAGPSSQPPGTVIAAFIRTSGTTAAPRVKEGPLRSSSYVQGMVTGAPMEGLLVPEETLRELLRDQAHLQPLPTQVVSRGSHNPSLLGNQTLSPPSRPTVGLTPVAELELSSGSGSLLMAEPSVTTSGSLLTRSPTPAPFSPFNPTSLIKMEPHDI
# How it was run: as §1
# ELK4 = molecular target: T8, ELK4 (Homo sapiens, UniProt P28324-2 1-405)
# T8 sequence: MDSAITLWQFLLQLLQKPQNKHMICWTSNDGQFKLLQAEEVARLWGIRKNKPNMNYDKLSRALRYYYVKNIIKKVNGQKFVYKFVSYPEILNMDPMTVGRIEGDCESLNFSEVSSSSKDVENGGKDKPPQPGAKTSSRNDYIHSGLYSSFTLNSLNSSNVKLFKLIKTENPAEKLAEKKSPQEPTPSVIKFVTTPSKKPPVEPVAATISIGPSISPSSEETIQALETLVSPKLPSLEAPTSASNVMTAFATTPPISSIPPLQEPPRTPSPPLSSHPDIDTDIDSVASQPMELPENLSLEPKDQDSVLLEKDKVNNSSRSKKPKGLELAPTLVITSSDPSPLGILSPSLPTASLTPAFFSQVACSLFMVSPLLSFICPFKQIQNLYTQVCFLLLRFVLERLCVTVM
# How it was run: as §1
sequence,measurement,setting,value
ACAGCC,binding signal,FLI1,"1 fold enrichment (6-mer frequency, TF over GST control)"
same,binding signal,ELK1,"1.1 fold enrichment (6-mer frequency, TF over GST control)"
same,binding signal,GABPA,"1.07 fold enrichment (6-mer frequency, TF over GST control)"
same,binding signal,ERG,"1.02 fold enrichment (6-mer frequency, TF over GST control)"
same,binding signal,ELF1,"1.11 fold enrichment (6-mer frequency, TF over GST control)"
same,binding signal,EHF,"1.11 fold enrichment (6-mer frequency, TF over GST control)"
same,binding signal,SPIB,"1.03 fold enrichment (6-mer frequency, TF over GST control)"
same,binding signal,FEV,"1.02 fold enrichment (6-mer frequency, TF over GST control)"
same,binding signal,SPIC,"1.08 fold enrichment (6-mer frequency, TF over GST control)"
same,binding signal,ELF4,"1.11 fold enrichment (6-mer frequency, TF over GST control)"
same,binding signal,ELK4,"1.04 fold enrichment (6-mer frequency, TF over GST control)"

# Source: article PMC7862700, “An all-to-all approach to the identification of sequence-specific readers for epigenetic DNA modifications on cytosine”
